Drawing on PubChem BioAssay (Tox21), this text covers Potency and outcome for 10 compounds.

The structures appear in SMILES notation. Where “and” joins values, the source holds several entries; their conditions need not be identical. Identical values can stand only once. Inconclusive results are not listed. Some compounds were tested as several samples or in several runs, with calls that do not always agree. Calls of active or inactive are those of the source. Unless noted, calls follow the shape of the dose curve; as a rule, active = well fitted curve in the direction sought with a large enough effect in the repeat runs; inconclusive = weak or mixed curves; inactive = no such curve, though single readings can be large; an effect the other way counts as inactive or inconclusive.

A short description of assay [1]: qHTS assay to identify small molecule agonists of the vitamin D receptor (VDR) signaling pathway - cell viability counter screen (AID 743224). Also: series mostly up to about 63 µM; nearly all actives have a fitted effect of over 50% in size. Put shortly:
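Counter screen run in the same wells as the VDR-bla reporter assay: CellTiter-Glo luminescence, 30 min at room temperature, after 16 h compound treatment at 37C of cells pre-plated for 4 h.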
For orientation: qHTS replaces the single test concentration by a dilution series.

Assay [2] in a line: qHTS assay to identify small molecule antagonists of the vitamin D receptor (VDR) signaling pathway - cell viability counter screen (AID 743225). Also: nearly all actives have a fitted effect of over 50% in size. The gist of the method: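 Cells (VDR-UAS-bla HEK 293T) are plated, rested 4 h at 37C, dosed with compound and 3 nM final 1-alpha,25-dihydroxy vitamin D3, and incubated 16 h. Viability is taken from CellTiter-Glo luminescence in the reporter wells.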

Assay [3] in a line: qHTS assay to identify small molecule agonists of the NFkB signaling pathway (AID 1159509; active = well fitted curve in the direction sought with a large enough effect in the signal ratio in the repeat runs, not every such curve was filed as active; the % refers to the signal ratio; also: series mostly up to about 61 µM). Put shortly: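 Agonist activity was read as beta-lactamase-driven FRET change (460 and 530 nm emission, 405 nm excitation) following 1.5 hr substrate loading at room temperature. Beforehand, ME-180 NFkB-bla reporter cells were treated with compounds for 5 hr at 37 C.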
Assay [4] is described as follows: qHTS assay to identify small molecule agonists of the NFkB signaling pathway - cell viability counter screen (AID 1159515; calls by dose curve; also: series mostly up to about 61 µM; nearly all actives have a fitted effect of over 55% in size). Put shortly: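 Read by CellTiter-Glo luminescence (30 min, room temperature) in the wells also used for the beta-lactamase FRET read. ME-180 NFkB-bla cells at 2,000 per well were plated overnight, then exposed to compound for 5 hr at 37 C.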

A short description of assay [5]: qHTS assay to identify small molecule agonists of the endoplasmic reticulum stress response signaling pathway - cell viability counter screen (AID 1159517; calls by dose curve; also: series mostly up to about 61 µM; nearly all actives have a fitted effect of over 50% in size). The gist of the method: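 In parallel with the ESRE reporter read, cytotoxicity was scored by CellTiter-Glo luminescence (30 min, room temperature) on HeLa ESRE-bla cells dosed for 5 hr.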
Assay [6] can be described thus: qHTS assay to identify small molecule antagonists of the retinoid-related orphan receptor gamma (ROR-gamma) signaling pathway - cell viability counter screen (AID 1159520). Also: nearly all actives have a fitted effect of over 50% in size. Also: potency is read from the fitted curve at half-maximal effect. The gist of the method: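 Tet-on ROR gamma CHO cells were given compounds for 2 hr, then doxycycline hyclate at 1 uM final, and incubated 16 hr at 37 C. Viability was measured as ATP content by CellTiter-Glo luminescence.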

Assay [7] deals with Nuclear receptor ROR-gamma (Homo sapiens) (UniProt P51449). The assay can be described thus: qHTS assay to identify small molecule antagonists of the retinoid-related orphan receptor gamma (ROR-gamma) signaling pathway (AID 1159521). The gist of the method: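 RORγ antagonism is scored from reduced reporter luminescence in Tet-on CHO cells. Induction used 1 uM final doxycycline hyclate for 16 h at 37 C, following a 2 h compound exposure.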

Assay [8] in a line: qHTS assay to identify small molecule agonists of the AP-1 signaling pathway (AID 1159526; calls by dose curve).
The target in assay [9] is Retinoic acid receptor RXR-alpha (Homo sapiens) (UniProt P19793). As to the kind of experiment: qHTS assay to identify small molecule agonists of the RXR signaling pathway (AID 1159527; calls by dose curve; also: nearly all actives have a fitted effect of over 35% in size). The gist of the method:
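qHTS of the Tox21 10K library in GeneBLAzer RXR-alpha HEK 293T cells carrying a beta-lactamase reporter […]; 16 hr treatment, 9-cis retinoic acid as agonist control, FRET read-out.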

Assay [10] in a line: qHTS assay to identify small molecule agonists of the RXR signaling pathway - cell viability counter screen (AID 1159529). The gist of the method: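 Cell viability is measured by CellTiter-Glo luminescence, 30 min at room temperature, in wells already read for beta-lactamase. Engineered HEK 293T cells (RXR-alpha-UAS-bla) are dosed 16 hr at 37 C. Tetraoctyl ammonium bromide serves as positive control.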

A short description of assay [11]: qHTS assay to identify small molecule antagonists of the retinoid acid receptor (RAR) signaling pathway - cell viability counter screen (AID 1159551). Also: nearly all actives have a fitted effect of over 35% in size. Put shortly: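 Cytotoxicity counter screen: ATP content quantified by CellTiter-Glo luminescence in C3RL4 cells treated 6 hr at 37 C with compound and retinol (1 uM final). Cells plated at 1,000/well and cultured overnight before dosing.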

Assay [12] in a line: qHTS assay to identify small molecule antagonists of the retinoic acid receptor (RAR) signaling pathway (AID 1159552; also: nearly all actives have a fitted effect of over 50% in size). Put shortly: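 Quantitative HTS in C3RL4 RARE-luciferase reporter cells. Compounds were added with 1 uM (final) retinol; luminescence was read after 6 hr.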
The nature of assay [13]: qHTS assay to identify small molecule agonists of the retinoic acid receptor (RAR) signaling pathway (AID 1159553). Also: potency is read from the fitted curve at half-maximal effect. Put shortly:
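Luminescence was measured 30 min after luciferase reagent addition at room temperature. Before that, C3RL4 reporter cells (1,000 per well, plated overnight) were treated with compound for 6 hr at 37 C and 5% CO2.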

Assay [14] is described as follows: qHTS assay to identify small molecule agonists of the endoplasmic reticulum stress response signaling pathway (AID 1159516; active = well fitted activation curve with a large enough effect in the signal ratio in the repeat runs, not every such curve was filed as active; the % refers to the signal ratio). The gist of the method:
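Ratiometric FRET readout (405 nm excitation; 460 and 530 nm emission) of a beta-lactamase gene driven by the ER stress response element, after 2 hr substrate loading. HeLa ESRE-bla cells were seeded overnight and treated with compounds for only 5 hr at 37 C.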

Assay [15] is described as follows: qHTS assay to identify small molecule agonists of the AP-1 signaling pathway - cell viability counter screen (AID 1159525; calls by dose curve; also: nearly all actives have a fitted effect of over 55% in size). Put shortly:
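Same-well cytotoxicity counter screen of the Tox21 10K library in ME-180 cells. The readout is ATP-dependent luminescence after 5 h compound treatment. Data are normalised to DMSO and tetra n-octyl ammonium bromide controls.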

The nature of assay [16]: qHTS assay to identify small molecule antagonists of the estrogen related receptor (ERR) signaling pathway - cell viability counter screen (AID 1224818).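 Also: series mostly up to about 46 µM; viability measured after 17.5 h of compound exposure.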 Put shortly:
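Cytotoxicity counter screen: fluorescence from CellTiter-Fluor, added after 17.5 h compound exposure at 37 C and read 30 min later. ERR cell line seeded at 2,000 cells/well, preincubated 6 h before dosing.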

Sequence of Retinoic acid receptor RXR-alpha (Homo sapiens) (P19793 whole entry, looked up): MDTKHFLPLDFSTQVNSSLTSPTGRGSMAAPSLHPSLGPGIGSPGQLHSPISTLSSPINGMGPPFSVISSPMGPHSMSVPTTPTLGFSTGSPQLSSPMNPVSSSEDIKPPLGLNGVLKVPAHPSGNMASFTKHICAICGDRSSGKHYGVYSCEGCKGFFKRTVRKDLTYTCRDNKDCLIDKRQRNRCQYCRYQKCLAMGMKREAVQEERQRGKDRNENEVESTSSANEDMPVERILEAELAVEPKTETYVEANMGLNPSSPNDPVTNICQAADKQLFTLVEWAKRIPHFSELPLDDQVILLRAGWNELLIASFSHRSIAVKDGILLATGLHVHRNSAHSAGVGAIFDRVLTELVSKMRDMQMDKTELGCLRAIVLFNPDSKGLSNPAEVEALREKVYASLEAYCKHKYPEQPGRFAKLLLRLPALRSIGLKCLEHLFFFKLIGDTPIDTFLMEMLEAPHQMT

On to `CCCCOCCO`, for which the Potency result in assay [1], in assay [2], in [5], in [6], in [7] and in [8] was “inactive” each time. In addition, the Potency result in [9], in assay [10], in assay [11], in [12] and in assay [13] was “inactive” each time. Further, the outcome in [3] and in [4] was inactive.

On to `CC1Cc2ccccc2N1NC(=O)c1ccc(Cl)c(S(N)(=O)=O)c1` (configuration not stated), for which the Potency result in [1], in assay [2], in assay [5], in [6], in [7] and in assay [15] was “inactive” throughout. The Potency result in assay [8], in assay [9], in assay [10], in [11], in [12] and in [13] was “inactive” throughout. Also, the outcome in assay [3] and in assay [14] was inactive.

As for `OCC#CCO`, the Potency result in assay [1], in assay [2], in assay [5], in assay [7], in assay [8] and in assay [9] was “inactive” each time. Besides, the Potency result in assay [10], in assay [11], in [12] and in assay [13] was “inactive” in each case. Further, the result in [3] and in assay [4] was inactive. The Potency entry in assay [6] is “inactive and 54.5 µM (active)”.

Consider `OC1CCCC1`, for which the Potency result in assay [1], in [2], in [5], in assay [6], in assay [7] and in assay [8] was “inactive” in each case. In addition, the Potency result in assay [9], in assay [10], in assay [11], in assay [12] and in assay [13] was “inactive” in each case. The result in assay [4] was inactive.

Consider `O=S(=O)(O)c1cc(S(=O)(=O)O)c2c(N=Nc3ccccc3)c(O)ccc2c1`, for which the Potency result in assay [1], in [2], in [5], in assay [6], in assay [15] and in assay [8] was “inactive” in each case. Further, the Potency result in assay [9], in assay [10] and in [11] was “inactive” each time.

Take `C=C(C)C(=O)OCC(CC)(COC(=O)C(=C)C)COC(=O)C(=C)C`: the Potency entry in [1], in assay [2], in assay [5], in assay [6], in [7] and in assay [15] was “inactive” each time. In addition, the Potency entry in assay [8], in assay [9], in assay [10], in assay [11], in assay [12] and in assay [13] was “inactive” in each case. Besides, in assay [4], the compound was called inactive.

For the compound `Oc1ccc2ccccc2c1N=Nc1ccccc1`, the Potency result in assay [1], in [2], in assay [5], in assay [6], in assay [7] and in assay [15] was “inactive” each time. The Potency entry in assay [9], in assay [11] and in [12] was “inactive” in each case. For the same compound, in [13], the Potency was 12.2 µM (active).

Take `NCCc1ccc(O)c(O)c1`: the Potency result in assay [1], in assay [2], in assay [5], in [6], in [7] and in assay [8] was “inactive” throughout. The Potency entry in [9], in assay [10] and in assay [11] was “inactive” each time. Also, the result in [4] and in assay [16] was inactive.

For `Oc1ccc(OCc2ccccc2)cc1`, the Potency entry in assay [1], in assay [2], in [5], in assay [6], in assay [7] and in assay [15] was “inactive” each time. The Potency result in assay [8], in assay [9], in assay [10], in assay [11] and in [12] was “inactive” in each case. Further, the compound was called inactive in assay [4] and in assay [14]. Besides, the Potency in assay [13] was 4.24 µM (active) and inactive.

As to `Cc1ccc(C)c(C)c1`, the Potency entry in [1], in [2], in assay [5], in assay [6], in assay [7] and in [8] was “inactive” throughout. Besides, the Potency entry in assay [9], in assay [10], in assay [11], in assay [12] and in [13] was “inactive” in each case. For the same compound, the outcome in [4] and in [14] was inactive.
